MARV entry inh: qHTS for inhibitors of binding or entry into cells for Marburg Virus | Marburg virus pseudotyped entry inhibition, cell reporter | Potency, µM (doses to about 37.8 µM), for the others: at the highest dose activity change, negative = inhibition, hits mostly inhibitors | 300,000 compounds, 1.8% hits; calls by dose curve; tested in HEK293 cells
HCV inhibitor: qHTS Assay for Inhibitors of Hepatitis C Virus (HCV); Huh7.5.1 HCVcc-Cre infection, luciferase reporter, 44 h; Potency, µM (doses to about 41.8 µM), inactives show top-dose activity change, negative = inhibition, hits mostly inhibitors; 340,000 compounds, 3.4% hits; AID 651820, 2012; active = well fitted inhibition curve with a large enough effect; inconclusive = small, poorly fitted or top-dose-only effect, or another doubt; inactive = no such curve, though single readings can be large or run the other way
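Luciferase read-out (15 sec integration) after a 15 min room-temperature substrate step quantifies HCVcc-Cre infection. Cells, 1,000 per well, had compound added 4 h post-plating, then virus at ~0.5 moi, and were cultured 44 h.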
Lassa entry inh: qHTS for Inhibitors of binding or entry into cells for Lassa Virus; Lassa virus pseudotype entry inhibition, cell reporter; Potency, µM (top dose mostly 37.9 µM), for inactives: at the top dose activity change, negative = inhibition, hits mostly inhibitors; 300,000 compounds, 1.2% hits; calls by dose curve; tested in HEK293 cells; note: nearly all actives have a fitted effect of over 50% in size
Vaccinia mCherry: qHTS for Stage-Specific Inhibitors of Vaccinia Orthopoxvirus: mCherry Reporter Primary qHTS. Vaccinia virus mCherry reporter infection, fluorescence. Potency, µM (series often up to 36.5 µM), without a hit: at the highest dose activity change, negative = inhibition, usual class: inhibitors. 310,000 compounds, 0.63% hits. AID 720579, 2013; calls by dose curve; tested in A549 cells; note: nearly all actives have a fitted effect of over 35% in size
FMDV antiviral: High Throughput Screening for Foot and Mouth Disease Virus Antivirals | FMDV antiviral cell-based qHTS | Potency, µM (top dose mostly 57.9 µM), inactives show at the top dose activity change, negative = inhibition, actives largely listed as inhibitors | 410,000 compounds, 1.2% hits; calls by dose curve; tested in HEK293T cells; note: read-out not given here; nearly all actives have a fitted effect of over 45% in size
VACV Venus inh: qHTS for Stage-Specific Inhibitors of Vaccinia Orthopoxvirus: Venus Reporter Primary qHTS. Vaccinia virus Venus reporter expression, fluorescence. Potency, µM (doses to about 36.5 µM), for the others: top-dose activity change, negative = inhibition, most hits filed as inhibitors. 330,000 compounds, 0.46% hits. AID 720580, 2013; calls by dose curve; tested in A549 cells; note: nearly all actives have a fitted effect of over 30% in size
Active calls of the source: *; [ ] = dose if it differs, or a comment. This is a sample that favours compounds with a hit; in the whole collection about 5.3% have one here. % is set by controls: 0 for no effect and ±100 for the full control effect; potency is the fitted concentration of half-maximal effect.

Screening CCn1c2ccccc2c2cc(NC(=O)CC(C)=O)ccc21 returned MARV entry inh -20%, HCV inhibitor 13µM*, Lassa entry inh -6%, Vaccinia mCherry -15%, FMDV antiviral -6% and VACV Venus inh -23%.
`CC1CCN(CCCNC(=O)c2ccc(CSCc3cccc(Cl)c3)o2)CC1` gave MARV entry inh 12µM*, HCV inhibitor inconclusive, Lassa entry inh -18% and FMDV antiviral -27%.
Cc1ccc(Cn2c(SCC(=O)NCC3CCCO3)nc3ccsc3c2=O)cc1 (centres undefined) was read as MARV entry inh -11%[46.1 µM], HCV inhibitor 8.9µM*, Lassa entry inh -15%, Vaccinia mCherry -8%, FMDV antiviral -3% and VACV Venus inh -3%.
CCCSc1nsc(NC(=O)Nc2ccc(F)cc2F)n1 was read as HCV inhibitor 10µM* and FMDV antiviral 7%.
Screening O=c1c2ccccc2oc2ccc(-c3ccoc3)cc12 returned Vaccinia mCherry -4% and VACV Venus inh -6%.
`CC(C)(C)c1ccc(OCC(=O)N/N=C/c2ccc(N3CCOCC3)cc2)cc1` gave MARV entry inh -23%, HCV inhibitor 0%, Lassa entry inh 0.092µM*, Vaccinia mCherry -4%, FMDV antiviral 0% and VACV Venus inh -23%.
O=C1NC[C@H](CCCCN2CCN(CCC3CCCCC3)C(=O)C2=O)N(CCC2CCCCC2)C1=O was read as Vaccinia mCherry 4%, FMDV antiviral -4% and VACV Venus inh -3%.
`CC(=O)CC1c2ccccc2C=C(c2ccsc2)N1c1ccc(-c2cccs2)cc1` (centres undefined) gave Vaccinia mCherry 10%, FMDV antiviral -12% and VACV Venus inh 11%.
For C[C@H](NC(=O)c1ccccc1)C(=O)Nc1nc(-c2ccccn2)cs1 the results were MARV entry inh inconclusive, HCV inhibitor inconclusive, Lassa entry inh -29%, Vaccinia mCherry -2%, FMDV antiviral inconclusive and VACV Venus inh -4%.
For COc1ncccc1C(=O)NC1CCCc2c1cnn2-c1cc(C)cc(C)c1 (centres undefined) the results were MARV entry inh inconclusive, HCV inhibitor -21%, Lassa entry inh -10%[46.1 µM], Vaccinia mCherry -9%, FMDV antiviral 6% and VACV Venus inh -3%.
`CC(C)c1cccc(C(C)C)c1NC(=O)CN(C)C1CCS(=O)(=O)C1` (centres undefined) gave HCV inhibitor 17% and FMDV antiviral -1%.
For Cc1ccccc1OCCOC(=O)c1cc(S(=O)(=O)N2CCCCC2)ccc1N1CCOCC1 the results were MARV entry inh inconclusive, HCV inhibitor 11µM*, Lassa entry inh inconclusive, Vaccinia mCherry inconclusive, FMDV antiviral inconclusive and VACV Venus inh inconclusive.
For CCN(CC)CCOC(=O)c1ccc(N/C=C(/C#N)c2nc(-c3cc4ccccc4oc3=O)cs2)cc1 the results were MARV entry inh 5%[46.1 µM], HCV inhibitor 3%, Lassa entry inh inconclusive, Vaccinia mCherry inactive, FMDV antiviral 8% and VACV Venus inh -11%.
Screening COc1ccc(CN(C)C(=O)c2cccc(NC(=O)CC3SC(N4CCCCC4)=NC3=O)c2)c(OC)c1 (centres undefined) returned MARV entry inh 10µM*, HCV inhibitor 8.9µM*, Lassa entry inh 7.1µM*, Vaccinia mCherry inconclusive, FMDV antiviral 20µM* and VACV Venus inh -22%.
Screening CN1CCN(c2ccc(C(=O)c3ccc(Br)cc3)cc2[N+](=O)[O-])CC1 returned MARV entry inh 7.9µM*, HCV inhibitor 10µM*, Lassa entry inh 16%, Vaccinia mCherry -18%, FMDV antiviral inconclusive and VACV Venus inh -19%.
Screening O=C(/C=C\Nc1ccccc1Br)c1ccc2c(c1)OCO2 returned MARV entry inh 5.6µM*, HCV inhibitor inconclusive, Vaccinia mCherry -22%, FMDV antiviral -88% and VACV Venus inh -12%.
Screening Cc1c(Nc2ccc3nonc3c2[N+](=O)[O-])c(=O)n(-c2ccccc2)n1C returned MARV entry inh -5%[46.1 µM], HCV inhibitor 6%, Lassa entry inh -19%, Vaccinia mCherry 10%, FMDV antiviral -13% and VACV Venus inh 5%.
Screening COc1ccc(CN2C(=O)C(Cc3ccccc3)Nc3ncnc(N4CCN(c5ccccc5)CC4)c32)cc1 (centres undefined) returned HCV inhibitor 3.2µM*, Vaccinia mCherry -22%, FMDV antiviral 0% and VACV Venus inh -29%.
Screening O=C(c1ccccc1Cc1ccccc1)N1CCN(S(=O)(=O)c2ccccc2Br)CC1 returned MARV entry inh 13µM*, HCV inhibitor inconclusive, Lassa entry inh -16%[46.1 µM], Vaccinia mCherry inconclusive, FMDV antiviral inconclusive and VACV Venus inh -25%.
`CCOC(=O)/C=C/c1ccc2c(c1)S(=O)(=O)N(C1CCCC1)[C@H]2CC(=O)OCC` gave Vaccinia mCherry -6% and VACV Venus inh -25%.
O=C(NCc1ccccc1F)c1ccc2c(c1)OCO2 was read as MARV entry inh 15%, HCV inhibitor 16%, Lassa entry inh 19% and FMDV antiviral 35%.
Screening N/C(Cc1ccc(Cl)cc1)=N\OC(=O)c1ccc2ccccc2c1 returned MARV entry inh 2.8µM*, HCV inhibitor 32µM*, Lassa entry inh inconclusive, Vaccinia mCherry -12%, FMDV antiviral -10% and VACV Venus inh -5%.
Cc1cc(C(=O)CSc2nnc(N)s2)c(C)n1CCc1ccc(Cl)cc1 was read as MARV entry inh -30%, HCV inhibitor inconclusive, Lassa entry inh -4% and FMDV antiviral inconclusive.
`O=C(CNC(=O)c1ccccc1)NCC(=O)OCC(=O)c1cccc2ccccc12` gave Vaccinia mCherry -17% and VACV Venus inh 0%.
`CC1CN(c2ccc([N+](=O)[O-])c(NCCOc3ccc(Cl)cc3)c2)CC(C)N1` (centres undefined) gave HCV inhibitor 8.9µM* and FMDV antiviral -6%.
COc1cc2c(cc1OC)C1(Nc3c-2c(C)nn3-c2ccccc2)C(=O)Nc2ccccc21 (centres undefined) was read as MARV entry inh -4%, HCV inhibitor -27%, Lassa entry inh inconclusive, Vaccinia mCherry -22%[1.46 µM], FMDV antiviral -20% and VACV Venus inh inconclusive.
